Data: the supplement of paper PMC11417369
± gives the standard deviation of the averaged measurements. The full ranking holds about 25,000 sequences; the median of “ln(normalized median fluorescence intensity)” is about 8.9, and the highest 2% start at about 10. Only a selection was taken, and the highest values are over-represented in it overall.

Tested on: PfAP2-LT AP2 domain (GST-tagged)
Assay: gcPBM binding intensity (ln(normalized median fluorescence intensity)); higher = stronger DNA binding
Summary of the method: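 For binding intensity, the highest Masliner-normalised natural-log median intensity across replicate spots of either probe orientation was taken. Protein bound to the array was stained with Alexa488 anti-GST antibody and scanned at 488 nm. The protein, GST-tagged P. falciparum DNA-binding domains from E. coli at about 25 μg on average, had been applied for 1 h to an Agilent 4 × 180k array of primer-extended double-stranded 36-bp intergenic genomic probes and negative controls.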

| Sequence | gcPBM binding intensity (ln) |
| --- | --- |
| ATAATTAGGGTGTATTTCATTTCATTTCATTTTATT [CACACA_negctrl_site1418] | 9.04 ± 0.4 |
| TAAAAAAATTCATGCACACGAAATAAAAAGCACCTT [CACACA_site4667] | 9.21 ± 0.3 |
| ACATATTATATATGTGTGCACATATATATATATTTA [GTGCAC_site9591] | 9.7 ± 0.33 |
| CATATAAATAAATACACACACACACGCCTTATAATT [CACACA_site7830] | 10.19 ± 0.078 |
| TTAAAAAAAAGACACACACACATACACATATTTATA [CACACA_site7535] | 9.94 ± 0.35 |
| AAAACAAACCCATTTACACACATAAATAAATCAATT [CACACA_site6126] | 9.38 ± 0.3 |
| TGGGAGCACAGACACACACACACACCCATATATATA [CACACA_site335] | 9.98 ± 0.36 |
| AATTAACAAAGACACACACACACACGCACAAAAAAA [CACACA_site6388] | 10.2 |
| AAATAATCATAAAATAAACACACATATATAAATATA [CACACA_site7981] | 8.89 ± 0.42 |
| GCATACATCAAGCACACACACACACGCACACGCACA [CACACA_site6311] | 10.2 ± 0.19 |
| TTAATATGAAAACTCTGTACCCAACCTTCTTATGGA [XGTACX_site2126] | 8.62 ± 0.28 |
| TATACATACTCACCCACACACAAAAAAAAAAAAAAA [CACACA_site862] | 9.28 ± 0.47 |
| AAATGCGCCATGTGTACACATATATATATATATATA [CACACA_site4649] | 10.1 ± 0.18 |
| AATTTTTTATATGTCACACATTTATTATTATTATTA [CACACA_site4198] | 8.83 ± 0.48 |
| AAAAAAAAAAAACATACACACACACTAATATTTATA [CACACA_site8038] | 9.6 ± 0.23 |
| AAATGTACAGGACGCACACACATATTTATATTTATA [CACACA_site7689] | 9.53 ± 0.3 |
| TAGAAGCAGAAACACACACACATACATACACATACA [CACACA_site1467] | 9.87 ± 0.35 |
| TAAAAATGTAAACACACACACATAAATATATTTTAT [CACACA_site5397] | 9.45 ± 0.26 |
| GTAGACTGAAACCACACACACATATATATATATATT [CACACA_site605] | 9.8 ± 0.13 |
| AAAAAAAAAACATACACACACATATATATATATATG [CACACA_site1586] | 9.46 ± 0.3 |
| CACAAAGACACAAACACACACACACCCACATACATA [CACACA_site452] | 9.86 ± 0.24 |
| TTTATAATATGTTATACATGCAGGTACCTTTTTGTA [TGCATGCA_site746] | 8.9 ± 0.46 |
| TATTTATAAACATACGCACACATTAAAATATATATA [CACACA_site6051] | 9.02 ± 0.4 |
| AAGAATACACCACGCACACACACTTGAGAAAAAATA [CACACA_site3828] | 9.96 ± 0.47 |

| Sequence | gcPBM binding intensity (ln) |
| --- | --- |
| TTAACTATAATAAAATGTACATATGTAACATATATA [XGTACX_site7790] | 8.66 ± 0.4 |
| GGGCATATAATATAAAGTACAGGACTATAAAAATAT [XGTACX_site4481] | 8.86 ± 0.59 |
| GTGGAACGTATATTTTCACACACTCTCAAAAGTACA [CACACA_site8722] | 8.93 ± 0.47 |
| TATATATTAAAATAATCACACACATCAATTAATGGT [CACACA_site8331] | 9.09 ± 0.42 |
| CCAACATGCCCACGCACACACAAAAAAAGCATGCAT [CACACA_site4217] | 9.51 ± 0.4 |
| GGATTTTAATGAACACGTACATAAAATTAAATAAAT [XGTACX_site7023] | 8.73 ± 0.45 |
| ATAATTTGGAAACACACACACACACCCACATATATA [CACACA_site2286] | 10.28 ± 0.064 |
| ATGCAAACTAAAAGACGTACAGAAAAGTATCATACT [XGTACX_site8766] | 9.02 ± 0.42 |
| CACAGATATATACATACACACATATATACACATATA [CACACA_site6323] | 9.39 ± 0.32 |
| AGATAAAAAAAGTACACACACACATATATATATATA [CACACA_site3072] | 10.02 ± 0.014 |
| TTTAAAAAAAAAAAAAAAAATTCTACATGTAATTTA [CACACA_negctrl_site1205] | 7.96 ± 0.41 |
| AAAACAATATACTGTAGTACTGATGATATATATATA [XGTACX_site7798] | 9.01 ± 0.38 |
| TTATATTAAACAAACACACACATATATATATATATA [CACACA_site2382] | 9.54 ± 0.49 |
| AAAAAATACAGACACACACACACACGCATATAAATA [CACACA_site7644] | 10.1 ± 0.25 |
| TACACAAAAATAAACACACACACATATATATATATA [CACACA_site1000] | 9.79 ± 0.23 |
| TACACCCACCCACATACACACACATACACATATATA [CACACA_site8503] | 10.1 ± 0.21 |
| CACAAACAAAAACACACACACACACCCACAAAAATG [CACACA_site2429] | 10.2 ± 0.34 |
| AATATATATATATATATATATTTTTGTTAGAATATG [XGTACX_negctrl_site58] | 8.95 ± 0.32 |
| AAAAAAAAAAAACACACACACACACCCACAAAATAT [CACACA_site1447] | 10.31 ± 0.028 |
| TATTATATATATGGAAGTACAGGTATATCGTTTTTC [XGTACX_site3771] | 8.73 ± 0.4 |
| AAAATAACGAGTCAAACACACATATTTATATTTATA [CACACA_site7050] | 8.95 ± 0.45 |
| TATATATACAGACACATACACACAAATAAAAAAACA [CACACA_site3413] | 9.39 ± 0.35 |
| TATAGATACATATACACACACACACCGACATATATA [CACACA_site9138] | 10.2 ± 0.14 |
| TTTTTTTTCAAAAATACAAAAAAAAAAGAAAAAAAC [CACACA_negctrl_site625] | 8.5 ± 0.4 |

| Sequence | gcPBM binding intensity (ln) |
| --- | --- |
| GGCATACACGAACACACACACACACGCACATATATA [CACACA_site6426] | 10.5 ± 0.36 |
| ATAAATATTGGGTGCACACACATAATATATATATAT [CACACA_site2272] | 9.59 ± 0.35 |
| TATAGATACATATACACACACACACCCACATATATA [CACACA_site3436] | 9.94 ± 0.11 |
| GGCTAAAAGTTGCACACACACAAAAAAAAAAAAAAA [CACACA_site7531] | 9.37 ± 0.51 |
| TATATATACATATACACACACACACCCATATATATA [CACACA_site2246] | 10 ± 0.11 |
| AATTTTTTTTTTTTTTTTTTTTATATATGTGTGTGT [XGTACX_negctrl_site129] | 9.32 ± 0.42 |
| AAAATTTTGGAACGTGCACACATATGTAATATATAT [CACACA_site9004] | 9.32 ± 0.37 |
| GTGCTAAAAGTATATGCACACACATATATATGCACA [CACACA_site8472] | 9.42 ± 0.31 |
| TAAATAAATAAAAAAACACACATATATATATATATA [CACACA_site4029] | 9.6 ± 0.44 |
| TGCCTTATTAAAAGAATTACACATATTTAATCGAAA [GTGCAC_negctrl_site153] | 8.31 ± 0.39 |
| TATTAATACGGACACACACACACACTAGATAAAATA [CACACA_site4295] | 10.1 ± 0.11 |
| TTCCCCCCCAGACACACACACACATACATACCACAT [CACACA_site2305] | 11.1 ± 0.77 |
| GAGCACCAAAATATATGTACATATGATAAATGTGAA [XGTACX_site1130] | 8.96 ± 0.51 |
| AATATGAACAGACACACACACACAAAAAAAAAAAAA [CACACA_site2012] | 9.9 ± 0.56 |
| AACATAATAAAAAAACGTACATAATTTTATATACAT [XGTACX_site6602] | 8.87 ± 0.41 |
| TATAATAAATCAAATGCACACACACTAATAAAAAAA [CACACA_site7937] | 9.63 ± 0.35 |
| ACCATATAAATAAACACACACACACCGATATATATA [CACACA_site5310] | 10.09 ± 0.085 |
| CATAAATTAAAACACACACACACAAAAAAAAAAAAA [CACACA_site2262] | 9.84 ± 0.33 |
| CGCACCCAAATATATACACACATATATATATATATA [CACACA_site1651] | 10.1 ± 0.16 |
| TACACCCAGAAATGCACACACATATATATATATATA [CACACA_site5289] | 10.26 ± 0.071 |
| ATATACAATACAAAAACACACACAAAAAAAGAAAAG [CACACA_site8668] | 9.59 ± 0.4 |
| AACAAAAAAACAAACACACACACACGCATATTTATA [CACACA_site7680] | 10.2 ± 0.29 |
| AAAAAAAAAAAAAAAACACACATACACCCAGACACA [CACACA_site5807] | 9.71 ± 0.18 |
| CACACCCACAGACACACACACACATATATAATATAT [CACACA_site594] | 10.2 ± 0.54 |

| Sequence | gcPBM binding intensity (ln) |
| --- | --- |
| TTTTCTATATAACAACGTACATTTATTATATTATAA [XGTACX_site6148] | 8.49 ± 0.45 |
| CATACATACATACATACACACATACAGATATATATA [CACACA_site4890] | 9.4 ± 0.38 |
| TTATATTCTTTTCTCTTTCTACTTTTTTTTTTTTTT [XGTACX_negctrl_site317] | 8.45 ± 0.69 |
| TATATATAATATATATATATGGAAATTCTTTTAAAT [XGTACX_negctrl_site50] | 8.41 ± 0.38 |
| AACATACACATATACACACACACATATATACCTATA [CACACA_site6643] | 10 ± 0.31 |
| TATACATACCCACCCACACACAAAAAAAAAAAAAAA [CACACA_site4632] | 9.76 ± 0.3 |
| AAATAAAGCACACCGACACACACATATATATATATA [CACACA_site8256] | 10.03 ± 0.057 |
| TATATCTATAATATTACACACATATATTTATATTTT [CACACA_site7595] | 8.95 ± 0.33 |
| AATATAAGGATATATACACACATAAATACATACATA [CACACA_site7859] | 9.25 ± 0.45 |
| CAGACGCACGTATTTGCACACATTGCCACGTAATTA [CACACA_site3349] | 9.28 ± 0.37 |
| CAAAAAATGAAACACACACACACACCCATAAATAAA [CACACA_site1231] | 10.12 ± 0.035 |
| CATATACATCCACATACACACATACACCCATACACA [CACACA_site5038] | 9.66 ± 0.28 |
| CATATATAAATATATACACACATACATACATACATA [CACACA_site5988] | 9.36 ± 0.4 |
| TAAAATGTACAGGACGCACACACATATATATATATA [CACACA_site3673] | 9.92 ± 0.42 |
| TAAATTTTTATTTGTAGTACTATATATATATATATA [XGTACX_site1026] | 8.9 ± 0.12 |
| ATCAACAAAACATACACACACATATATATATATATA [CACACA_site2989] | 10.32 ± 0.057 |
| CCTTTAAGCAAAAACACACACACATATTTATTTATA [CACACA_site6294] | 9.41 ± 0.3 |
| TGCATATACGCAAGCACACATATATATATATATATA [CACACA_site1069] | 10.1 ± 0.4 |
| ATAATTAAAATGCTCACACACATAAAAAAAAATTAA [CACACA_site2149] | 8.94 ± 0.46 |
| AGCACAGACGGACACACACACATATATATATATATA [CACACA_site4341] | 10.37 ± 0.085 |
| AAAAAAAACAAACACACACACAAATATTTATATATT [CACACA_site436] | 9.63 ± 0.22 |
